Cruzain inh Det – cruzain (T. cruzi) inhibition with detergent; P25779; purified cruzain, Z-FR-AMC fluorescence, 0.01% Triton; Potency, µM, without a hit: max response, negative = inhibition, most hits filed as inhibitors; hit rate 0.43% among 200,000;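 note: plate controls were neutral wells for no effect and buffer without enzyme for full effect; nearly all actives have a fitted effect of over 40% in size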
Target sequence (P25779 123-467 limits assumed): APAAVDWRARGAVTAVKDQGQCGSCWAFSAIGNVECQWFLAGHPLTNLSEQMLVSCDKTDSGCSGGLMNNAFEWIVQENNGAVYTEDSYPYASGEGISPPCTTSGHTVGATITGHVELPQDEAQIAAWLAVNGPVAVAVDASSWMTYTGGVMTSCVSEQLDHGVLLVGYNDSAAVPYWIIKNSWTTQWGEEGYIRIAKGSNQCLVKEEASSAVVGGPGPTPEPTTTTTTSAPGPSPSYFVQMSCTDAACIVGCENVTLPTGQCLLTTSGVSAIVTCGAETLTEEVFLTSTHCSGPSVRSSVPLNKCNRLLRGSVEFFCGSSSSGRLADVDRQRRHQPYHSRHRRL
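Compounds were screened in titration against cruzain (1.5 nM) with 0.01% Triton X-100 to counter colloidal aggregation. Activity was the AMC fluorescence increase over 60 s after adding 2 uM Z-FR-AMC at pH 5.5.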
Cruzain noTriton – cruzain (T. cruzi) inhibition without detergent | P25779 | purified cruzain, Z-FR-AMC fluorescence, no detergent | AID 1476 | Potency, µM, without a hit: max response, negative = inhibition, most hits filed as inhibitors | hit rate 2.3% among 200,000;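 note: plate controls were enzyme without inhibitor for no effect and buffer without enzyme for full effect; nearly all actives have a fitted effect of over 40% in size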
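Detergent-free condition (0.00005% Triton X-100) in acetate buffer pH 5.5 with DTT. 1.5 nM enzyme and compound were pre-mixed 15 min, then 2 uM Z-FR-AMC substrate added; reaction progress from fluorescence change between first and third reads (60 s).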
An asterisk follows results filed as active; ? = inconclusive; ! = repeats disagree. Hits are enriched below; roughly 2.6% of the tested compounds scored in any of these assays. Calls come from the whole dose curve; as a rule, active = well fitted curve in the direction sought with a large enough effect; inconclusive = small, poorly fitted or top-dose-only effect, or another doubt; inactive = no such curve, though single readings can be large; an effect the other way counts as inactive or inconclusive. Potency is the fitted concentration of half-maximal effect.

SMILES	Cruzain inh Det	Cruzain noTriton
COc1ccc(-c2csc(N3CCC(c4ccccc4)C3)n2)cc1 (configuration not stated)	2%	-6%
O=c1ccc2cc(OC3OC(CO)C(O)C(O)C3O)c(O)cc2o1 (configuration not stated)	7.9µM*	13µM*
CCc1ccc(OCC(=O)N(Cc2ccc(C(C)C)cc2)C2CCS(=O)(=O)C2)cc1 (configuration not stated)	-12%	?
Cc1ccc(C(=O)COC(=O)C(Cc2c[nH]c3ccccc23)NC(=O)c2ccc(C(C)(C)C)cc2)cc1 (configuration not stated)	2%	10µM*
O=C(Nc1ccc(O)c(-c2nc3ccccc3o2)c1)C1(c2ccc(Br)cc2)CCCC1	0%	5µM*
CN(C)c1ccc(/C=N\NC(=S)SCN2C(=O)C3CCC(C)(C2=O)C3(C)C)cc1 (configuration not stated)	2%	32µM*
CCN1CCN(c2ncc3c(n2)CCN(Cc2ccccc2C)C3)CC1	0%	-3%
CCC(C(=O)Nc1ccc(F)cc1F)n1nc(-c2ccccc2)c2c(c1=O)CCCC2 (configuration not stated)	-5%	-10%
C/C(=C/CCC(C)[C@H]1CC[C@@]2(C)C3=C(CC[C@]12C)[C@@]1(C)CCC(=O)C(C)(C)[C@@H]1CC3)C(=O)O (some centres not stated)	-6%	25µM*
CCn1c(=O)n(-c2ccc(F)c(Cl)c2)c(=O)c2sc3ccccc3c21	0%	-7%
Cc1cccc(S(=O)(=O)c2c(N)n(/N=C/c3ccccc3)c3nc4ccccc4nc23)c1	1%	4µM*
Oc1ccc(Cl)cc1-c1cc(-c2ccccc2)n[nH]1	-13%	-10%
O=C(CS(=O)(=O)c1cccc2nsnc12)Nc1ccc(F)cc1	-2%	1%
C/C(CCN1CCc2nc(-c3ccccc3)c(-c3ccccc3)cc2C1)=N\O[C@@H](C)c1cc(-c2c(C)cc(C)cc2C)no1	-2%	20µM*
COc1ccc(C2C(C#N)=C(N)OC3=C2C(=O)CCC3)cc1Cn1cc([N+](=O)[O-])cn1 (configuration not stated)	-3%	-7%
O=C(Nc1nc2n(n1)C(c1ccc(Cl)cc1)C=C(c1ccccc1)N2)c1ccco1 (configuration not stated)	-2%	0%
CCOC(=O)c1cccc(NC(=O)COc2ccc3c(C)cc(=O)oc3c2)c1	-1%	27%
S=C(NCCN1CCOCC1)N/N=C/c1c2ccccc2cc2ccccc12	-8%	?
Cc1cc(NC(=O)COC(=O)[C@H](Cc2c[nH]c3ccccc23)NC(=O)c2ccc(F)cc2)no1	14µM*	?
CCn1nc(-c2cccs2)nc2c(=O)n(C)c(=O)nc1-2	2.2µM*	2µM*
O=C(Nc1ccccc1)O/N=C/c1ccccc1Cl	5%	8%
COc1cc2c(cc1NC(=S)Nc1cccc3ccccc13)oc1ccccc12	-8%	10µM*
CCOC(=O)c1cnc(-n2nc(C)cc2C)nc1NC	0%	15%
COc1ccc(CC(=O)Nc2cc3oc4ccccc4c3cc2OC)cc1	-5%	12%
CCc1ccc2[nH]c3nc(SCC(=O)NNC(=O)c4ccc(C(C)(C)C)cc4)nnc3c2c1	0%	4µM*
SMILES	Cruzain inh Det	Cruzain noTriton
COc1ccc(-n2c(=O)c3c4c(sc3n(Cc3ccc(F)cc3)c2=O)CN(C(C)=O)CC4)c(OC)c1	9%	3%
Cc1ccc(Nc2c(-c3c[nH]c4ccccc34)nc3cc(C)ccn23)cc1	-10%	?
Cn1c(=O)[nH]c(=O)c2c1nc(CN1CCN(c3ccccc3F)CC1)n2Cc1ccc(F)cc1	-5%	?
O=C(Cc1cn2ccsc2n1)Nc1ccccn1	-7%	-29%
NC(=O)c1c(NC(NC(=O)c2ccco2)C(=O)c2ccc(Cl)cc2)sc2c1CCCC2 (configuration not stated)	-12%	-15%
COc1ccc(S(=O)(=O)NCCC(C)C)cc1OC	2%	5%
O=C(COC(=O)C(Cc1c[nH]c2ccccc12)NC(=O)c1ccc(Br)cc1)c1ccc(Cl)cc1 (configuration not stated)	-1%	?
CCCCNC(=O)c1cc2n(n1)C(C(F)(F)F)CC(c1ccccc1)N2 (configuration not stated)	-2%	?
CCNc1ncc2nc(-c3cccs3)c(=O)n(C)c2n1	4%	10%
C=C(CC1([C@@H](NP(=O)(c2ccccc2)c2ccccc2)[C@H]2C[C@@H]2CCN(C(=O)OCC)S(=O)(=O)c2ccc(C)cc2)CC1)c1ccccc1	-3%	-28%
Cc1cc(C)cc(C(=O)NC(=S)Nc2ccc(-c3cc4ccccc4oc3=O)cc2)c1	-1%	10µM*
c1ccc(Nc2ccc(Nc3ccccc3)cc2)cc1	-7%	2%
COc1cc2c(cc1NC(=O)C(C)Sc1cccc[n+]1[O-])oc1ccccc12 (configuration not stated)	-24%	?
COC(=O)c1c(NC(=S)Nc2ccccc2Cl)sc(C)c1C	-3%	13µM*
O=C(CCN1CCCCC1)c1ccccc1	-5%	-13%
CCOc1ccc(NC(=O)NCc2ccc3c(c2)CCN3C(C)=O)cc1	0%	26%
CCOC(=O)c1c(NC(=O)CC2SC(N)=NC2=O)sc2c1CCC(C)C2 (configuration not stated)	-12%	?
COc1ccccc1NC(=O)c1c(NC(=O)c2ccco2)sc2c1CCC2	-5%	7.9µM*
Cc1ccc(C(=O)NNC(=O)CSc2nnc3c(n2)[nH]c2ccc(C)cc23)cc1	2%	?
CCOC(=O)c1nn(-c2ccc(OC)cc2)c(=O)c2c(N)scc12	-14%	6%
CCOC(=O)c1cc(-c2ccccc2)sc1NC(=O)C(C)N1C(=O)c2ccccc2C1=O (configuration not stated)	-5%	25µM*
O=C(CNC(=O)c1ccc(F)cc1)OCc1cc(=O)n2nc(C3CC3)sc2n1	-3%	1%
COc1ccccc1C(=O)ON=C1c2ccccc2-c2ccccc21	-7%	?
COc1ccccc1C(=O)NC(=S)NNC(=O)c1sc2ccccc2c1Cl	9%	2.5µM*
C=CCn1c(=N)c(C(=O)NCCCOC)cc2c(=O)n3ccccc3nc21	32µM*	25µM*
SMILES	Cruzain inh Det	Cruzain noTriton
CSc1cc(-c2ccccc2)n(Cc2c(Cl)cccc2Cl)c(=O)c1C#N	0%	10µM*
CCOCC(=O)Nc1nc2ccc(C)cc2s1	-4%	4%
CCOC(=O)CSc1nc2cc(C(=O)NCc3ccco3)ccc2c(=O)n1-c1ccc(F)cc1	-1%	10µM*
Cc1ccsc1/C=C\C1=NCCCN1C	0%	-5%
Cn1c(O)c(C2=c3ccccc3=NC2=O)sc1=Nc1ccc(Cl)cc1	-10%	25µM*
N#Cc1ccsc1NC(=O)CSc1ncnc2ccccc12	-8%	16µM*
O=C(CN1C(=O)S/C(=C\c2ccc(Cl)cc2)C1=O)NNC(=O)c1ccccc1O	-6%	20µM*
COc1ccc2nc(NC(=O)CSc3nc4ccccc4o3)sc2c1	5%	-18%
CCCCN(Cc1cc2cc(C)ccc2[nH]c1=O)C(=O)c1cccc(Cl)c1	-1%	-1%
CCOC(=O)CSc1nc2cc(C(=O)NCc3ccco3)ccc2c(=O)n1C1CCCCC1	0%	?
COc1ccccc1NC(=O)C1=C(C)NC(SCC(=O)c2ccc(C)cc2)=C(C#N)C1c1ccco1 (configuration not stated)	-10%	13µM*
O=[N+]([O-])c1ccc(/C=N\N2CCN(c3ccc(Cl)cc3)CC2)cc1	3%	16µM*
COc1cccc(NC(=O)CSc2nnc(COc3ccc4c(c3)CCCC4)o2)c1	-1%	14%

Compound activity: PubChem, National Center for Advancing Translational Sciences (NCATS)
